In PubChem BioAssay (NCI) one finds growth data, which are given here for 40 compounds.

The panel holds about 83,000 compounds, 20% with a hit somewhere; the sample as a whole holds those more often.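 Each cell line was grown in a 96-well plate and treated with one concentration of compound for 48 hours. Values below 10 were considered active.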 A number with no mark means an inactive call. Calls of active or inactive are those of the source.

For the test, the system named is T-47D breast. As to the kind of experiment: NCI-60 one-dose screen, 48 h (100 = growth as untreated, 0 = no growth, -100 = all killed). To be noted: 10 µM unless noted.
As for `CC1(C)CC[C@]2(C(=O)N3CCOCC3)CC[C@]3(C)C(=CC[C@@H]4[C@@]5(C)C/C(=C/c6ccncc6)C(=O)C(C)(C)[C@@H]5CC[C@]43C)[C@@H]2C1`, the growth was 20.2%.

On to `O=C(Nc1cccnc1Nc1ccc(Cl)cc1)c1cn(Cc2ccc(F)cc2)nn1`, for which the growth was 90.5%.

With `C=C1C(=O)O[C@H]2[C@H]1CC/C(CNC(=O)c1cc3ccccc3[nH]1)=C\CC[C@@]1(C)O[C@@H]21`, the growth was -42.2% (active).

Consider `C=CCN=C(N)SCCCCCCSC(N)=NCC=C`, for which the growth is 55.9%.

As to `CNC(=O)c1c(NC(=O)c2ccc(C(C)(C)C)cc2)sc2c(CN(C)C)c(O)ccc12`, the growth was -3.98% (active).

As to `COc1ccc(C/C(C)=C(\c2ccc(O)cc2)c2ccc(OCCN3CCCC3)cc2)cc1`, the growth is 73.3%.

Consider `S=c1ssnc1-c1cccs1`, for which the growth was 92.6%.

As to `COc1cc(/C=C/c2cc(/C=C/c3ccc(O)c(OC)c3)n(C(=O)Nc3ccc(F)cc3)n2)ccc1O`, the growth was 31.1%.

On to `COc1cc2c3c(n(CCCCNCCCn4c5c(c6cc(OC)c(OC)cc6c4=O)C(=O)c4cc6c(cc4-5)OCO6)c(=O)c2cc1OC)-c1cc2c(cc1C3=O)OCO2`, for which the growth was 88.7%.

In the case of `COc1cc(-c2cc(-c3ccc(Nc4ncnc5cc(Cl)ccc45)cc3)nc(N3CCN(C)CC3)n2)cc(OC)c1OC`, the growth was 99.3%.

Regarding `COc1cc(C(=O)/C=C/c2ccc(N3CCN(C)CC3)cc2)cc(OC)c1OC`, the growth was 95.8%.

As for `Cc1ccc2[nH]c(=O)c3c(c2c1)OC(N)=C(C#N)C31C(=O)c2cccc3cccc1c23` (stereo not given), the growth is 85.8%.

For the compound `Cn1c(=O)c2c(nc(NC3=NS(=O)(=O)c4ccccc43)n2Cc2ccccc2)n(C)c1=O`, the growth was 115%.

Consider `COc1ccc(C/C(C)=C(/c2ccc(OCCN3CCCCCC3)cc2)c2ccc(OC(=O)NCc3ccccc3)cc2)cc1`, for which the growth is 50.8%.

As for `Cn1cc(-c2csc(-c3cn(C(=O)OC(C)(C)C)c4ccccc34)n2)c2ccnc(Cl)c21`, the growth was 29.1%.

As to `CCN(C(=O)N1CCN(c2cc3c(cc2F)c(=O)c(C(=O)O)cn3C2CC2)CC1)c1nc(-c2ccc(C)cc2)cs1`, the growth is 25.5%.

Regarding `COC(=O)c1nc(-c2ccccc2)oc1S(=O)(=O)N1CCC(C(N)=O)CC1`, the growth was 36%.

Regarding `CCCCSCC(=O)c1ccccc1`, the growth was 95.4%.

In the case of `Cc1ccc(Nc2nc(-c3ccc(F)cc3)c(C#N)c(=O)n2C)cc1`, the growth was 35.5%.

Take `COc1cccc(OC)c1Oc1c(-c2nc3ccccc3s2)c(C)nn1-c1ccccc1`: the growth was 42.1%.

Take `Cc1ccccc1CNc1c2ccccc2nc2ccccc12`: the growth was 24.6%.

As to `COc1ccc2nc3ccccc3c(NCc3ccc(F)cc3)c2c1`, the growth was 36.5%.

In the case of `O=C1NC(=O)c2c1c1c3ccccc3[nH]c1c1oc3cc(Br)ccc3c21`, the growth is 28.1%.

On to `COc1ccc(-c2nnc(SCC(=O)Nc3ccc(/C(C)=N\O)cc3)n2-c2ccccc2)cc1OC`, for which the growth was 68%.

Turning to `CC1=CCC[C@@H]2C1(C)CC[C@H](C)[C@@]2(C)CC1=CC(=O)C(SC(C)(C)C)=CC1=O` (stereo not given in full), the growth was -11.8% (active).

For `CCn1cc(CNc2ccc(C(=O)Nc3cc4cc(OC)c(OC)cc4c(C)n3)cc2)c(C)n1`, the growth was -15.4% (active).

As for `CCCCN1C(=O)/C(=c2\sc3n(c2=O)NC2C(N=3)N(CC)C(=O)N2CC)c2ccccc21` (stereo not given), the growth was 18.7%.

In the case of `NC(=O)c1c(NC(=O)c2ccc(Cl)cc2)sc2c1CCC(=O)C2`, the growth was 35.9%.

Turning to `CC1(C)CC[C@]2(C(=O)O)CC[C@]3(C)C(=CC[C@@H]4[C@@]5(C)C[C@@H](Cc6cn([C@@H]7O[C@H](CO)[C@@H](O)[C@H](O)[C@H]7O)nn6)[C@H](O)C(C)(C)[C@@H]5CC[C@]43C)[C@@H]2C1`, the growth is 94.2%.

Regarding `CCNCc1ccc(O)c2ncccc12`, the growth is 27.3%.

With `CC(C)c1ccc(C(=O)Nc2sc3cc(O)ccc3c2C#N)cc1`, the growth was 36.4%.

On to `CCOC(=O)c1c(NC(=O)CSc2n[nH]c3nc4ccccc4n23)sc(CC)c1C`, for which the growth was 97.1%.

For the compound `COc1cccc(/C=C/C(=O)c2cc3c(N)c(C(=O)Nc4cccc(Cl)c4C)sc3nc2C)c1`, the growth was 9.1% (active).

Regarding `Cc1nn(-c2ccccc2)c(N2CCCCC2)c1/C=N/NC(=O)Cn1c(=O)sc2ccccc21`, the growth was 60.3%.

For the compound `COC(=O)Cc1nc(C#N)c(N(C)C)o1`, the growth is 89.6%.

Take `N=C(N)c1ccc(-c2ccc(-c3ccc(Cl)cc3Cl)s2)cc1F`: the growth was 14.8%.

For the compound `C/C(C=O)=C\c1ccc2c(c1)OCO2`, the growth is 117%.

For the compound `Cc1ccc(/C=C(\C#N)C(=O)Nc2ncc(Cc3cc(Cl)ccc3Cl)s2)o1`, the growth was 51.1%.

Regarding `C[C@@H]1CC[C@@]2(OC1)O[C@H]1C[C@H]3[C@@H]4CC=C5C[C@@H](O[C@@H]6O[C@H](CO)[C@@H](O[C@@H]7O[C@@H](CO)[C@H](O)[C@H]7O)[C@H](O)[C@H]6O[C@@H]6O[C@@H](C)[C@H](O)[C@@H](O)[C@H]6O)CC[C@]5(C)[C@H]4CC[C@]3(C)[C@H]1[C@@H]2C`, the growth is -22.6% (active).

Take `CCOC(=O)c1cn2ncnc(Oc3ccc(NC(=O)NC4CC4)c(F)c3)c2c1C`: the growth is 93.8%.
